Bioassay records (PubChem BioAssay)
SMN2 splice enh: enhancers of SMN2 splice variant expression. HEK293 SMN2-luciferase splicing reporter, luminescence, 30-36 h. AID 1458. 210,000 tested, 2.8% active. Potency, µM (series often up to 46.1 µM), for the others: top-dose activity change, positive = activation, most hits filed as activators; note: % of control where 0% means no effect; nearly all actives have a fitted effect of over 55% in size
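HEK293 cells carry an SMN2 […]–luciferase reporter in which exon 7 inclusion puts luciferase in frame. Cells were plated 10-12 h before compound addition, then incubated 30-36 h at 37C. ONE-Glo luminescence was read; sodium butyrate at 4.5 mM final served as control.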
ELG1 genotoxic: inducers of genotoxicity in HEK293T ELG1-luciferase cells; HEK293T ELG1-luciferase reporter, luminescence, 16 h; Potency, µM (titrated, usually from 46 µM), for inactives: top-dose activity change, positive = activation, actives largely listed as activators; 330,000 tested, 1.3% active; note: % of control where 0% means no effect; nearly all actives have a fitted effect of over 60% in size
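Genotoxic stress is detected as increased luminescence from luciferase-tagged ELG1 in HEK293T cells, measured with ONE-Glo after a 16 hr treatment at 37 °C.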
NPC1 prom act: activates the NPC1 promoter. Huh7 NPC1 promoter luciferase reporter, 24 h. Potency, µM (titrated, usually from 9.22 µM), without a hit: top-dose activation, hits mostly activators. AID 485313. 320,000 tested, 2.4% active; note: % of control where 0% means no effect; nearly all actives have a fitted effect of over 60% in size
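Luciferase expression driven by the NPC1 promoter was measured in stably transfected Huh7 cells after a 24 h compound incubation, using a luciferase reagent and a luminescence read.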
Luc counter: counter-screen: inhibitors of Kinase-Glo firefly luciferase; Potency, µM (series often up to 38.3 µM), for the others: at the top dose activity change, negative = inhibition, usual class: inhibitors; 200,000 tested, 0.28% active; Q27757; Kinase-Glo luciferase, ATP luminescence, 8 min; note: % is set by controls: 0 for no effect and ±100 for the full control effect; nearly all actives have a fitted effect of over 60% in size
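Substrate mix (final 50 mM imidazole pH 7.2, 50 mM KCl, 7 mM MgCl2, 10 uM ATP, 0.01% Tween 20, 0.05% BSA) plus pin-tool compound, then Kinase-Glo detection mix; 8 min ambient, luminescence read.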
Rab9 prom act: Rab9 promoter activation. Huh7 Rab9 promoter-luciferase reporter, luminescence, 24 h. Potency, µM (titrated, usually from 9.22 µM), without a hit: at the highest dose activation, negative = inhibition, actives largely listed as activators. 320,000 tested, 2.8% active; note: % of control where 0% means no effect; nearly all actives have a fitted effect of over 60% in size
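Rab9 promoter-driven luciferase in stably transfected Huh7 cells; 1500 cells/well rested 2 h, exposed to compound in DMSO for 24 h at 37 °C, 5% CO2. Luminescence read 10 min after adding luciferase reagent at ambient temperature.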
FLuc modulator: inhibits or activates purified firefly luciferase, miR-21 counter-screen | purified FLuc, Km substrates, luminescence inhibition | Potency, µM (highest dose often 57.5 µM), for the others: top-dose activity change, negative = inhibition, usual class: inhibitors | 360,000 tested, 6.9% active;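 note: plate controls were vehicle for no effect and reference inhibitor for full effect; nearly all actives have a fitted effect of over 55% in size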
Target sequence (P08659 whole entry, looked up): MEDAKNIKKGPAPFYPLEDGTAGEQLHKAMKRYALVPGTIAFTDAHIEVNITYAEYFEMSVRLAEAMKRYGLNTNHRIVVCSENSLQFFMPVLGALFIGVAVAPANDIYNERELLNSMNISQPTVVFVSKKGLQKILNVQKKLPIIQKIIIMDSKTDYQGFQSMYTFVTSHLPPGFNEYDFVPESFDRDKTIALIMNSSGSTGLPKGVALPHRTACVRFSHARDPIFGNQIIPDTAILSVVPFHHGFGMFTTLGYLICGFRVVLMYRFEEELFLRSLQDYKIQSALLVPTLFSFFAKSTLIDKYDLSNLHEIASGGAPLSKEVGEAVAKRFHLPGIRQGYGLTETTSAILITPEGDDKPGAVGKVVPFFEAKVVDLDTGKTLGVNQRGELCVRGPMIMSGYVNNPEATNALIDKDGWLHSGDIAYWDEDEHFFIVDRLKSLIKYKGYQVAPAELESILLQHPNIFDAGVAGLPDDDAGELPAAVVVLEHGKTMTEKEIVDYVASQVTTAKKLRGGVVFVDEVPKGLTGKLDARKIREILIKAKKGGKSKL
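Purified P. pyralis luciferase, 10 nM final, with Km-level 10 uM D-luciferin and 10 uM ATP in 50 mM Tris acetate pH 7.5, 10 mM Mg acetate, 0.01% Tween-20, 0.05% BSA; 6-point qHTS titration about 60 µM downward; luminescence read.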
Starred values were filed as active, the others as inactive; ? = inconclusive; nt = no result shown. Sampled rows, rich in hits. Any-hit rate of the full collection: about 7.5%. Calls come from the whole dose curve; as a rule, active = well fitted curve in the direction sought with a large enough effect; inconclusive = small, poorly fitted or top-dose-only effect, or another doubt; inactive = no such curve, though single readings can be large; an effect the other way counts as inactive or inconclusive. Potency is the fitted concentration of half-maximal effect.

SMILES	SMN2 splice enh	ELG1 genotoxic	NPC1 prom act	Luc counter	Rab9 prom act	FLuc modulator
Cc1nc(-n2nc(C)c(Cc3ccccc3Cl)c2C)sc1C(=O)N1CCCCC1C (stereo not given)	nt	nt	nt	nt	nt	-1.3%
O=C(NC[C@H](O)c1ccccc1)c1ccccc1	14.1µM*	nt	nt	-12.4%	nt	nt
O=C(COC(=O)/C=C/c1ccccc1)Nc1ccc(Cl)cn1	nt	-0.5%	7.6%	nt	2.1%	0.3%
Cc1ccc(Cn2c(CNC(=O)c3cccc(C)c3)nc3ccccc32)cc1	8.8%	nt	nt	nt	nt	-1.1%
CCN(CC)CCCCn1c(-c2ccccc2)nc2c(NC3CCCCC3)nc(C)nc21	-17.6%	nt	nt	-2.0%	nt	nt
CN(C)c1ccc(NC(=O)CSc2nc(N)c(C(=O)Nc3ccc(N(C)C)cc3)s2)cc1	-43.6%	-3.5%	?	-7.1%	23.8%	4.78µM*
CCN1CCN(c2ccc(NC(=O)c3cccc(F)c3)cc2Cl)CC1	nt	?	?	-2.6%	3.55µM*	16.9µM*
Oc1ccc(Cl)cc1CNc1cnc2ccccc2c1	nt	3.8%	-4.4%	nt	3.7%	-13.4%
O=C(Nc1ccc(Cl)cc1)NC1CCCCC1	11.2µM*	20.2%	1.12µM*	-1.8%	2.51µM*	?
O=C(Nc1cccc(Cl)c1)c1cnc[nH]1	11.2µM*	?	3.98µM*	nt	4.47µM*	-22.7%
Cc1nc(NC(=O)c2cc3ccccc3o2)sc1C	nt	0.651µM*	-4.5%	nt	?	1.07µM*
COC(=O)c1ccc(NC(=O)Cn2nnc3ccccc32)cc1	12.6µM*	16.4µM*	3.55µM*	-1.8%	2.82µM*	4.26µM*
Cc1csc2c(N3CCN(S(=O)(=O)c4ccc(Cl)cc4)CC3)ncnc12	nt	-0.6%	-2.4%	nt	-5.6%	1.3%
CCc1ccc(NC(=O)c2cc(C(C)=O)n3ccccc23)cc1	nt	nt	nt	nt	nt	15.1µM*
Cc1cc(C(=O)CSc2cccc[n+]2[O-])c(C)n1-c1ccccc1	1µM*	?	0.447µM*	1.1%	0.447µM*	1.69µM*
CN(C)CCN[C@H]1CCC2C3CC=C4C[C@@H](O)CC[C@]4(C)C3CC[C@@]21C (stereo not given in full)	nt	-0.7%	nt	nt	nt	nt
COc1ccc(-c2cccc(NS(=O)(=O)c3ccc(NC(C)=O)cc3)c2)nn1	nt	nt	nt	nt	nt	-10.8%
COc1ccc2sc(-c3ccc(SC)cc3)c(/C=C/c3ccc(OC)c(OC)c3)c2c1	nt	-0.3%	nt	nt	nt	nt
N#Cc1cccc(-c2nc(Nc3ccncc3)c3ccccc3n2)c1	-5.8%	nt	nt	-3.1%	nt	nt
Cc1ccc(C(=O)OCC(=O)Nc2ccccc2)cc1NC(=O)c1ccco1	5.7%	?	-3.0%	0.8%	14.4%	-12.7%
Cc1cc(C)cc(NC(=O)c2cc(Cl)sc2Cl)c1	1.6%	-0.9%	2.3%	1.1%	-0.9%	?
Cc1ccccc1-c1n[nH]c(=S)n1/N=C/c1c(C)nn(-c2ccccc2)c1C	14.1µM*	-8.6%	-1.9%	3.1%	0.0%	0.9%
C/C(=N\NC(=O)c1cc(-c2cccs2)nc2ccccc12)c1ccccn1	-80.6%	-0.2%	-19.5%	0.1%	-44.9%	23.9µM*
CC(=O)Nc1ccc2nc(-c3ccco3)[nH]c2c1	?	15.8%	23.0%	-20.7%	?	16.9µM*
COc1ccc2ccccc2c1/C=N/Nc1ccc(Cl)c(C(=O)O)c1	nt	11.5%	?	nt	?	?
SMILES	SMN2 splice enh	ELG1 genotoxic	NPC1 prom act	Luc counter	Rab9 prom act	FLuc modulator
Cc1coc2c1c(C)cc1oc(=O)c(CC(=O)NCC(=O)O)c(C)c12	nt	2.6%	-3.6%	nt	-9.9%	?
Cc1cccc(NC(=O)c2sc3nc(N)c(C#N)cc3c2N)c1	15.8µM*	?	2.82µM*	1.3%	2.51µM*	9.53µM*
O=C(N/N=C/c1ccsc1)c1cc(-c2cccs2)nc2ccccc12	?	-4.0%	-12.0%	-4.2%	-5.0%	9.53µM*
CC(C)NC(=O)CSc1c2c(nc3ccccc13)CCCC2	nt	12.9%	0.2%	nt	0.1%	0.4%
COC(=O)c1ccccc1NC(=O)c1ccc(-c2ccccc2F)o1	5.01µM*	?	3.16µM*	0.6%	?	3.4%
CSc1cccc(NC(=O)c2cnccn2)c1	21.0%	6.1%	9.9%	-4.6%	23.8%	?
Cc1cc(C)c(-n2c(SCCS(=O)(=O)c3ccc(F)cc3)n[nH]c2=O)c(C)c1	nt	3.1%	1.7%	nt	-1.7%	0.3%
CC(C)Oc1ccc(N2C(=O)c3ccccc3C2=O)cc1	-17.6%	?	1.5%	-1.5%	-0.1%	7.57µM*
O=C(NCC1CCCO1)c1cc(-c2ccc(F)cc2)no1 (stereo not given)	nt	?	22.8%	nt	3.16µM*	?
O=S(=O)(c1ccccc1Br)N(Cc1ccccc1)CC(O)COCc1ccccc1 (stereo not given)	nt	-3.2%	nt	nt	nt	nt
COc1ccc(NC(=O)c2cc3nc(-c4ccc(Cl)c(Cl)c4)cc(C(F)(F)F)n3n2)c(OC)c1	3.5%	nt	nt	nt	nt	0.6%
CC(C)C[C@H]1CN=C(Nc2ccccc2)N1CC1CCC(C(C)(C)C)CC1 (stereo not given in full)	nt	-2.3%	-3.2%	nt	-1.7%	-3.0%
Cc1ccc(C(=O)c2ccc(C(F)(F)F)cc2)cc1	nt	-2.0%	-2.3%	nt	-1.8%	-1.1%
Cc1ccc(-c2csc(NC(=O)c3ccc(C)o3)n2)cc1	-3.6%	-0.3%	-0.8%	-3.6%	-2.2%	?
N#Cc1ccc(COC(=O)CCc2c[nH]c3ccccc23)cc1	nt	3.9%	0.5%	nt	10.2%	1.6%
COc1cccc(/C=C2\Oc3cc(OCC(=O)N4Cc5ccccc5C[C@H]4C(=O)O)ccc3C2=O)c1	nt	0.0%	0.3%	nt	-1.4%	3.01µM*
O=C(CSc1ncccc1C(=O)O)c1ccccc1F	8.6%	3.1%	9.7%	-4.9%	20.5%	?
CCOC(=O)c1csc(NC(=O)c2cc3ccccc3o2)n1	nt	?	?	nt	?	3.38µM*
O=S(=O)(c1ccc(-c2cn3ccccc3n2)cc1)N1CCOCC1	-43.0%	10.7%	2.6%	-2.6%	2.1%	?
COc1ccc(N2CCN(Cc3nc4c(c(=O)[nH]c(=O)n4C)n3CC(C)C)CC2)cc1	-1.5%	nt	nt	nt	nt	-3.5%
CCc1ccc(C(=O)Nc2cc(C)ccc2F)s1	?	21.5%	0.1%	-27.2%	23.4%	19µM*
C=C1SC(=Nc2ccccc2Cl)N(C(=O)c2sc3ccccc3c2Cl)C12CCCCC2	nt	5.9%	10.1%	nt	22.8%	21.3µM*
O=C(Nc1ccc2[nH]ncc2c1)c1ccccc1	nt	?	2.82µM*	nt	3.16µM*	13.5µM*
CCc1ccc(C(=O)COC(=O)CNC(=O)CNC(=O)Cc2ccccc2)cc1	-6.7%	-1.4%	1.0%	-1.7%	-2.3%	?
